Measured values published in PubChem BioAssay (NCATS).
Records with an inconclusive call do not appear. Calls of active or inactive are those of the source. Unless noted, calls follow the shape of the dose curve; as a rule, active = well fitted curve in either direction with a large enough effect (not every such curve was filed as active); inconclusive = small, poorly fitted or top-dose-only effect, or another doubt; inactive = flat fitted curve, though single readings scatter.

Columns and labels:
[1] = target: Lysosomal acid glucosylceramidase (Homo sapiens) (UniProt P04062); experiment: Glucocerebrosidase-p2 (AID 348; in the data active = potency below about 10 µM; also: potency is read from the fitted curve at half-maximal effect); details: purified GBA, blue fluorogenic substrate, 40 min
Sequence of Lysosomal acid glucosylceramidase (Homo sapiens) (P04062 whole entry, looked up): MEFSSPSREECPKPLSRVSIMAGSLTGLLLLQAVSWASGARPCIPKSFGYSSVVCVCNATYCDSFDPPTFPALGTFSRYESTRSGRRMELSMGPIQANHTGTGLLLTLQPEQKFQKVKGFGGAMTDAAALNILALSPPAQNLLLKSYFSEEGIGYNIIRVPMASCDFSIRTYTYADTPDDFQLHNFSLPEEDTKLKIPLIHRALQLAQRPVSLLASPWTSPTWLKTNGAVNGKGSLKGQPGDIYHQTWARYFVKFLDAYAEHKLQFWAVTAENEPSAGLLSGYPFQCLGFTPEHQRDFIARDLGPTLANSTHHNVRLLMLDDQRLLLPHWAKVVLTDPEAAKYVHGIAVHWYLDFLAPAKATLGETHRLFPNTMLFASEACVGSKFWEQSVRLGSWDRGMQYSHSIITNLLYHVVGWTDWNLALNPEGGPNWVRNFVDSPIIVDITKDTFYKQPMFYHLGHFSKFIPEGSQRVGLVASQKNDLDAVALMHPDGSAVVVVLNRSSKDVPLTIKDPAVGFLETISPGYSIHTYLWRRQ
How it was run: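 Compounds titrated from 0.6 nM upwards against 0.2 nM enzyme in pH 5.9 citric acid/KH2PO4, taurocholate, tween-20; blue fluorogenic substrate 80 uM, 40 min room temperature, stopped and read Ex 365/Em 440 for AC50.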

[2] = AP1 Signaling Pathway (AID 357); details: ME-180 AP-1-bla reporter, EGF-induced, beta-lactamase ratio, 5 h; at 7.69 µM (top of the series) unless noted;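 also: ME-180 reporter cells stimulated with EGF at its EC50 level; % is scaled to controls: 0 for no effect and ±100 for the full control effect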
How it was run: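 A ratiometric CCF4 readout (405 nm excitation; 460 and 530 nm emission) quantified AP-1-driven beta-lactamase in ME-180 cells after 5 h with compound and EC50 EGF; AC50 values were derived for activators and inhibitors.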

[3] = target: Cytochrome P450 1A2 (Homo sapiens) (UniProt P05177); experiment: p450-cyp1a2 (AID 410; calls by dose curve; also: potency is read from the fitted curve at half-maximal effect); details: recombinant CYP1A2, luciferin-ME demethylation, luminescence; series mostly up to 57 µM
Sequence of Cytochrome P450 1A2 (Homo sapiens) (P05177 whole entry, looked up): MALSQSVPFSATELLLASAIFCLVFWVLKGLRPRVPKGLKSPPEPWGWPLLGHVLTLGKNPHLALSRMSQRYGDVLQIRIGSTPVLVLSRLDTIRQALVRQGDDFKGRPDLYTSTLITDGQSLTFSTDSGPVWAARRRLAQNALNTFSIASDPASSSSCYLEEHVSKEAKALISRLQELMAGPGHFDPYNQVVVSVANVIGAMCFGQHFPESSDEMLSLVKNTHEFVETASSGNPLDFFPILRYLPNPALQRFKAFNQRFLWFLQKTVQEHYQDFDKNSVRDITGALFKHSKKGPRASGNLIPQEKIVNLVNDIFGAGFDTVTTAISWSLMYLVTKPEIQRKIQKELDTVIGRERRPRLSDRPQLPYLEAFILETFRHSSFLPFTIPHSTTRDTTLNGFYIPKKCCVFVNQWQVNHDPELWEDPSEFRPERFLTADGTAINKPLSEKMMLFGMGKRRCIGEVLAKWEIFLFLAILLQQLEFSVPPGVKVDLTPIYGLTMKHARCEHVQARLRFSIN
How it was run: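 Luminescent readout of luciferin formed from Luciferin-ME by human CYP1A2; data normalized against complete inhibition by 57 uM furafylline. Enzyme 20nM, substrate 100uM at Km, 100mM KPO4 buffer, 60 min reaction at room temperature.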

[4] = NFAT Signaling Pathway (AID 444); details: Jurkat NFAT-bla M1, carbachol, beta-lactamase ratio, 5 h; at 7.69 µM (top of the series) unless noted;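 also: carbachol stimulus at about its EC50 of 1 µM final; % is scaled to controls: 0 for no effect and ±100 for the full control effect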
How it was run: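 Jurkat cells carrying an NFAT-driven β-lactamase reporter and co-transfected muscarinic M1 receptor were treated with compound plus carbachol (1 uM final, an EC50 level) for 5 h at 37 °C. CCF4 loading followed for 1 h at RT; 460/530 nm ratio gave %activity.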

[5] = Stat Signaling Pathway (AID 446); details: ME-180 SIE beta-lactamase reporter, IL-6 stimulated, 5 h; at 7.69 µM (top of the series) unless noted;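 also: ME-180 cervical cancer cells given 40 pM IL-6 alongside compound; SIE-controlled beta-lactamase reporter measured as 460/530 nm FRET emission ratio; % is scaled to controls: 0 for no effect and ±100 for the full control effect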
How it was run: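 ME-180 SIE-bla cells; overnight plating; cpd + IL-6 40 pM, 5 h, 37 C; LiveBLAzer 2.5 h RT; 460/530 nm emission ratio. Normalized to 300 pM IL-6 and 125 nM JAK inhibitor controls.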

[6] = target: Glucocorticoid receptor (Homo sapiens) (UniProt P04150); experiment: GR-GFP Redistribution (AID 450;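 active = compounds whose dose series gives a full or clear partial fitted curve of increased nuclear translocation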; also: potency is read from the fitted curve at half-maximal effect); details: U2OS GR-GFP nuclear translocation, laser cytometry, 2 h
Sequence of Glucocorticoid receptor (Homo sapiens) (P04150 whole entry, looked up, the tested form may be a part): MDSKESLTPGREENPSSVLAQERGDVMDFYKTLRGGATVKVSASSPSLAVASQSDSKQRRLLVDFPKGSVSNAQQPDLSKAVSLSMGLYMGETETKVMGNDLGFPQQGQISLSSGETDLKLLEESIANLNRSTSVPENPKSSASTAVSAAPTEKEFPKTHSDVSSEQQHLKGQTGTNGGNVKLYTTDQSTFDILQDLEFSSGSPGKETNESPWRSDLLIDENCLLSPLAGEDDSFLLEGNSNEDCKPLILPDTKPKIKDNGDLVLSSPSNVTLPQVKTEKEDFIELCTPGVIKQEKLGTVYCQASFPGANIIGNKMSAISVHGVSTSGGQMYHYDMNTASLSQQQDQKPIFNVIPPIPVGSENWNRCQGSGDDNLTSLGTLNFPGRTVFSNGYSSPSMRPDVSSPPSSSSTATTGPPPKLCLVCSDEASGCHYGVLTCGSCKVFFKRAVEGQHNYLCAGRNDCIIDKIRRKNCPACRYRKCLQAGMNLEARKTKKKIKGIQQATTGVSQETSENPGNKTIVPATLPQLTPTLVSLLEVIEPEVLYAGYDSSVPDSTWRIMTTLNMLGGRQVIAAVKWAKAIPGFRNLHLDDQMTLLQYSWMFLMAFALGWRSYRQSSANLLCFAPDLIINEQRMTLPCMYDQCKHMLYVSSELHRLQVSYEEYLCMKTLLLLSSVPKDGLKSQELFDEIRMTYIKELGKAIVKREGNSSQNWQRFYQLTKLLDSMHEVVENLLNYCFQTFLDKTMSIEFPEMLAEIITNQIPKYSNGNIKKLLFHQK

[7] = target: Glucocorticoid receptor (Homo sapiens) (UniProt P04150); experiment: GR-EFC Redistribution (AID 451; calls by dose curve; also: potency is read from the fitted curve at half-maximal effect); details: CHO-K1 GR-EFC translocation, beta-gal luminescence, 2 h
How it was run: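 CHO-K1 cells stably expressing nuclear-localized β-gal enzyme acceptor and GR fused C-terminally to the enzyme donor fragment; ligand-driven nuclear translocation restores β-gal by complementation. Compounds titrated up to 46 uM final, 2 h at 37 °C; luminescence read.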

[8] = target: Mitogen-activated protein kinase 10 (Mus musculus) (UniProt Q61831); experiment: JNK3 AlphaScreen Assay (AID 530); details: JNK3 lysate, c-Jun phosphorylation; series mostly up to 57.1 µM;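 also: kinase came from lysate of stimulated human HepG2 cells; signal reports phosphorylation of biotinylated GST-cJun 1-79 at Ser73 with 10 µM ATP; % is scaled to controls: 0 for no effect and ±100 for the full control effect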
How it was run: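 Inhibitors reduce antibody binding to phosphorylated biotin-cJun, lowering AlphaScreen luminescence. Lysates from HepG2 cells pre-activated by IL-1beta plus TNF-alpha supplied JNK3; compounds were titrated.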

[9] = qHTS Assay for Lipid Storage Modulators (AID 1519; calls by dose curve); details: Drosophila S3 cells, BODIPY lipid droplet/cell ratio, laser cytometry, cells loaded with oleic acid; for activity change, negative = inhibition: at 57.5 µM (top of the series)
How it was run: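 Cells seeded at 5,000 per well were treated with compounds over a concentration series and loaded with oleic acid (400 uM, as added). Lipid droplet fluorescence (488 nm excitation, 500-530 nm channel) was read by laser-scanning cytometry and normalized to 20 uM Triacsin C.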

[10] = target: Dual specificity protein kinase CLK4 (Homo sapiens) (UniProt Q9HAZ1); experiment: qHTS Assay for Inhibitors of CDC-like Kinase 4 (ADP-Glo Assay) (AID 1771; active = well fitted curve in the direction sought with a large enough effect; an effect the other way counts as inactive or inconclusive; also: nearly all actives have a fitted effect of over 70% in size; also: potency is read from the fitted curve at half-maximal effect); details: recombinant CLK4, ADP-Glo luminescence; series mostly up to 80 µM
Sequence of Dual specificity protein kinase CLK4 (Homo sapiens) (Q9HAZ1 whole entry, looked up): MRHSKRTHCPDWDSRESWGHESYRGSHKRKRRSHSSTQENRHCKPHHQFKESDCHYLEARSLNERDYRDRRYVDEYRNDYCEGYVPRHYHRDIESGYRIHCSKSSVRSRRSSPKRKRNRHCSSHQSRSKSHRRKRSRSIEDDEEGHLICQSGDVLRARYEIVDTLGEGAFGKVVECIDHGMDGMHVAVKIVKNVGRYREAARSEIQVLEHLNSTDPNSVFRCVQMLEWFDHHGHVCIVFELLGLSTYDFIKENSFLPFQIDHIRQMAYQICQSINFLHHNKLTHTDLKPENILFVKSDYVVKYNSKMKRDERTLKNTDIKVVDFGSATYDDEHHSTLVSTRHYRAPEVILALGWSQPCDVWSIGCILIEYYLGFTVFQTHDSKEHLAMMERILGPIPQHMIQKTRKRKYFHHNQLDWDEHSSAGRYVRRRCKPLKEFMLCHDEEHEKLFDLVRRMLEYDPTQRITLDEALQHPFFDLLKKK
How it was run: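 Luminescence from ADP-Glo reports ADP produced by 25 nM Clk4 acting on 100 uM RS repeat peptide with 1 uM ATP over 1 hr at room temperature; residual ATP is depleted before ADP is converted to ATP for detection.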

[11] = target: Ubiquitin carboxyl-terminal hydrolase 1 (Homo sapiens) (UniProt O94782); experiment: Inhibitors of USP1/UAF1: Pilot qHTS (AID 504865; active = well fitted curve in the direction sought with a large enough effect; an effect the other way counts as inactive or inconclusive;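 also: rhodamine fluorescence freed from ubiquitin-rhodamine substrate followed over time; top concentration of the series differs between compounds; % is scaled to controls: 0 for no effect and ±100 for the full control effect; nearly all actives have a fitted effect of over 35% in size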); details: purified USP1/UAF1, Ub-rhodamine cleavage fluorescence; series mostly up to 54.9 µM
Sequence of Ubiquitin carboxyl-terminal hydrolase 1 (Homo sapiens) (O94782 whole entry, looked up): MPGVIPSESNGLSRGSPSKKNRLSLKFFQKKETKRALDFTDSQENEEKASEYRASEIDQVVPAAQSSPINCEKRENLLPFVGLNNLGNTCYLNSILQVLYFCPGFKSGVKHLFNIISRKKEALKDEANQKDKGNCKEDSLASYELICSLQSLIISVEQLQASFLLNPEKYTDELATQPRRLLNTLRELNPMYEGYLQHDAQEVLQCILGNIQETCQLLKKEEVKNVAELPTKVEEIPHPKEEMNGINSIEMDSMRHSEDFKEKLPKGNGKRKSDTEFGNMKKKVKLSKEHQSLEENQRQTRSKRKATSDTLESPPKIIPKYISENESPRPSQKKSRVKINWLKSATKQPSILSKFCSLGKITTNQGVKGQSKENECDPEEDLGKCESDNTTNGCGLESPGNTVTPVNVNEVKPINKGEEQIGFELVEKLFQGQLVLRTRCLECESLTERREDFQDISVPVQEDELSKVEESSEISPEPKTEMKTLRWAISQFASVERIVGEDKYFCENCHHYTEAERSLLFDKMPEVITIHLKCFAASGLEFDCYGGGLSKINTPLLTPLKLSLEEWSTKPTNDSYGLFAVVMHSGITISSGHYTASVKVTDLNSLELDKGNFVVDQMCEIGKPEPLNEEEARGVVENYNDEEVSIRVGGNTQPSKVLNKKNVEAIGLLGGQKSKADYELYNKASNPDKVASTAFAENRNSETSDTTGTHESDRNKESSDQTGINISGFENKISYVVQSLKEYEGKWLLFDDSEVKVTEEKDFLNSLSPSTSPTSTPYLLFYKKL
How it was run: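 USP1/UAF1 complex (1nM) preincubated with compound 15 min at room temperature, then Ub-Rho substrate (150nM final) added. Fluorescence read kinetically at 480/540 nm, 6 reads every 60 seconds. Buffer: 50mM HEPES pH 7.8, 0.5mM EDTA, 0.1 mg/ml BSA, 1mM TCEP, 0.01% Tween-20.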

[12] = Primary qHTS for small molecule stabilizers of the endoplasmic reticulum resident proteome: Secreted ER Calcium Modulated Protein (SERCaMP) assay (AID 1508630; active = well fitted curve in the direction sought with a large enough effect; an effect the other way counts as inactive or inconclusive; also: % is scaled to controls: 0 for no effect and ±100 for the full control effect); details: SH-SY5Y GLuc-SERCaMP (Gaussia luciferase released on ER calcium loss) secretion, thapsigargin, luminescence; series mostly up to 38.4 µM
How it was run: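 GLuc-SERCaMP-expressing SH-SY5Y cells, pretreated 16 h with compound, are challenged with thapsigargin to empty ER calcium stores; after 4 h, coelenterazine is added directly to the medium and luminescence is imaged.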

[13] = target: 3',5'-cyclic-AMP phosphodiesterase 4B (Homo sapiens) (UniProt Q07343); experiment: qHTS Assay for Inhibitors of PDE-IV (AID 607; active = well fitted activation curve with a large enough effect in the main read-out, with a control signal flat, not every such curve was filed as active; also: % of control where 0% means no effect); details: HEK293 ACTOne CNG channel cells, membrane potential fluorescence; series mostly up to 22.9 µM
Sequence of 3',5'-cyclic-AMP phosphodiesterase 4B (Homo sapiens) (Q07343 whole entry, looked up): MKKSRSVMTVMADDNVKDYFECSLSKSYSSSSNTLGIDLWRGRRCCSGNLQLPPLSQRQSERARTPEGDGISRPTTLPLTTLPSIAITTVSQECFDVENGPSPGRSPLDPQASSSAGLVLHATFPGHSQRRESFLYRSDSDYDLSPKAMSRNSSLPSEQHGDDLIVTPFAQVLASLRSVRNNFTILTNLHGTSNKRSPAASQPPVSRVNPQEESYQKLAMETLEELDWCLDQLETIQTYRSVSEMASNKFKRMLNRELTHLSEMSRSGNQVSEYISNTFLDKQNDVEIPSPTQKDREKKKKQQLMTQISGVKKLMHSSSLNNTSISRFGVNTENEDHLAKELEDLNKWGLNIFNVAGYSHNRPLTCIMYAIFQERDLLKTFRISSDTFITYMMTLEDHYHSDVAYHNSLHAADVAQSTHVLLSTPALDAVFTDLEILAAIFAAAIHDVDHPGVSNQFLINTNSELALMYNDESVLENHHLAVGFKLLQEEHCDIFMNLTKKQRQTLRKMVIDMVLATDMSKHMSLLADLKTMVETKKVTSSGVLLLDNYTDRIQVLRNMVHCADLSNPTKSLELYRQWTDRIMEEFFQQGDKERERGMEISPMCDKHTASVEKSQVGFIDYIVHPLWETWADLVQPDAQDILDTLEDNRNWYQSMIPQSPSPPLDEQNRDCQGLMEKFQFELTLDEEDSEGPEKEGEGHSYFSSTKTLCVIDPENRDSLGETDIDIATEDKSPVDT
How it was run: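 ACTOne HEK293 cells carry a modified cAMP-gated CNG channel and express endogenous PDE4; plated 1000 cells/well, compounds up to 22.9 uM final. Membrane-potential dye fluorescence (ex 535/em 590) was read; parental cells received 10 uM forskolin + 100 uM RO 20-1724.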

[14] = target: Cytochrome P450 3A4 (Homo sapiens) (UniProt P08684); experiment: qHTS Assay for Activators of Cytochrome P450 3A4 (AID 885; active = well fitted curve in the direction sought with a large enough effect; an effect the other way counts as inactive or inconclusive; also: nearly all actives have a fitted effect of over 65% in size); details: recombinant CYP3A4, Luciferin-PPXE luminescence, 60 min; series mostly up to 57.1 µM
Sequence of Cytochrome P450 3A4 (Homo sapiens) (P08684 whole entry, looked up): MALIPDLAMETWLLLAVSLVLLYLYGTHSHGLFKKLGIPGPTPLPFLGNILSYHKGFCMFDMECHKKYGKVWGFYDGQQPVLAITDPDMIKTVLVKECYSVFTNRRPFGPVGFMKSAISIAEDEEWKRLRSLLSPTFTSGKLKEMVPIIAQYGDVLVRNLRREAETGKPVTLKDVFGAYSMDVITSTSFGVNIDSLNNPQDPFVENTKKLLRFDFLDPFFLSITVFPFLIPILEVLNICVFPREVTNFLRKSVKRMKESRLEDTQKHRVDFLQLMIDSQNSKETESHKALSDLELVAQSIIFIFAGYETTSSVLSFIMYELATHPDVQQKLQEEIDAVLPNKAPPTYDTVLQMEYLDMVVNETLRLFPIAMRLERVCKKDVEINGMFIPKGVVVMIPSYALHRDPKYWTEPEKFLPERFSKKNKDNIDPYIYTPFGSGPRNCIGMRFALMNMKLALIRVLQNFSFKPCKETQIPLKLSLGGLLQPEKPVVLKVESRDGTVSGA
How it was run: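 20nM CYP3A4 + 25uM Luciferin-PPXE (=KM), 200mM KPO4; cpd 10 min RT; NADPH regen, 60 min RT; stop w/ detection buffer, 20 min; luminescence. Normalized to 57 uM ketoconazole.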

[15] = target: Dual specificity protein kinase CLK4 (Homo sapiens) (UniProt Q9HAZ1); experiment: qHTS Assay for Inhibitors of CDC-like Kinase 4 (ADP-FP Assay) (AID 1795; active = well fitted curve in the direction sought with a large enough effect; an effect the other way counts as inactive or inconclusive; also: % is scaled to controls: 0 for no effect and ±100 for the full control effect; nearly all actives have a fitted effect of over 60% in size); details: Transcreener ADP fluorescence polarization; series mostly up to 50 µM
How it was run: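 Recombinant human Clk4 (6.25 nM) phosphorylated RS repeat peptide (100 uM) with 1 uM ATP in Tris pH 7.5/MgCl2/EGTA/DTT/Triton buffer for one hour. ADP was quantified by Transcreener competitive fluorescence polarization against an ADP calibration curve.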

[16] = measured here: cell count channel max response
[17] = measured here: lipid channel max response

SMILES	Potency [1]	activity change, negative = inhibition [2]	Potency [3]	activity change, negative = inhibition [4]	activity, negative = inhibition [5]	Potency [6]	Potency [7]	outcome [8]	activity change, negative = inhibition [9]	max response [9, 16]	max response [9, 17]	Potency [10]	Potency [11]	Potency [12]	Potency [13]	Potency [14]	Potency [15]
c1ccc2c(NC3CCNCC3)nc(-c3ccoc3)nc2c1	> 11.4 µM (inactive)	8.91% (inactive)	15.8 µM (active)	5.13% (inactive)	7% (inactive)	> 46 µM (inactive)	> 46 µM (inactive)	inactive	0.038% (inactive)	5.08%	2.41%	inactive	inactive	inactive	–	–	–
CCNc1ncc2nc(C)c(=O)n(Cc3ccc(F)cc3)c2n1	> 11.4 µM (inactive)	-0.98% (inactive)	1.58 µM (active)	-0.858% (inactive)	-2.29% (inactive)	> 9.22 µM (inactive)	> 46 µM (inactive)	inactive	3.29% (inactive)	23.4%	24.2%	15.8 µM (active)	inactive	inactive	inactive	inactive	inactive
Cn1c(=O)cnc2cnc(OCc3ccccc3)nc21	> 11.4 µM (inactive)	-10.8% (inactive)	–	–	-10.5% (inactive)	> 9.22 µM (inactive)	> 46 µM (inactive)	inactive	9.09% (inactive)	18.8%	26%	20 µM (active)	inactive	inactive	inactive	–	–
